# Test results as given in the supplement of paper PMC10515830.
# Structures can show the parent of a compound that is named as a salt.
# Legend:
# Settings in all cases: 10 µM; exposure time 6 h
# [1] = test system: Danio rerio larvae (5 dpf); assay: difference in excitability vs DMSO (percentage points); higher = more excitable than DMSO
# Summary of the method: (§1)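 Wild-type 5 dpf zebrafish larvae in 96-well plates were given 100 µL egg water containing library compound at 10 µM final for 6 h. After 3 h of exposure, plates at 28.5 ℃ were photographed every 6 s during a 3-h programme of moving lines and 100 ms, 400Hz tones. Z-LaP Tracker (a DeepLabCut model) quantified each behaviour, averaged over 48 larvae per compound. Values are the compound mean minus the DMSO-vehicle control, in percentage points.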
# [2] = test system: Danio rerio larvae (5 dpf); assay: difference in startle response vs DMSO (percentage points); higher = stronger startle than DMSO
# Summary of the method: as §1
# [3] = test system: Danio rerio larvae (5 dpf); assay: difference in activity during first hour vs DMSO (percentage points); higher = more activity than DMSO
# Summary of the method: as §1
# [4] = test system: Danio rerio larvae (5 dpf); assay: difference in habituation to acoustic stimuli vs DMSO (percentage points); higher = more habituation than DMSO
# Summary of the method: as §1
# [5] = test system: Danio rerio larvae (5 dpf); assay: difference in combined optomotor response to red, green and blue moving lines vs DMSO (percentage points); higher = stronger optomotor response than DMSO
# Summary of the method: as §1
Structure (SMILES),difference in excitability [1],difference in startle response [2],difference in activity during first hour [3],difference in habituation to acoustic stimuli [4],difference [5]
C/C(=C\c1csc(C)n1)[C@@H]1C[C@@H]2O[C@]2(C)CCC[C@H](C)[C@H](O)[C@@H](C)C(=O)C(C)(C)[C@@H](O)CC(=O)N1 [Ixabepilone],0.28,-3.45,16.6,5.42,-1.72
COc1ccc(-c2ccc3cc(C(=O)O)ccc3c2)cc1C12CC3CC(CC(C3)C1)C2 [Adapalene],-8.45,3.9,-0.172,-5,3.86
O=C1CN(/N=C/c2ccc([N+](=O)[O-])o2)C(=O)N1 [Nitrofurantoin],9.88,-2.07,8.16,4.03,8.98
O=C1[C@H](CC[C@H](O)c2ccc(F)cc2)[C@@H](c2ccc(O)cc2)N1c1ccc(F)cc1 [Ezetimibe],3.43,3.17,-1.12,-7.52,7.17
CCOC(=O)[C@@](C)(N)Cc1ccc(O)c(O)c1 [Methyldopate],14.5,1.24,-2.29,-2.04,-2.04
CCCCCCCN(CC)CCCC(O)c1ccc(NS(C)(=O)=O)cc1 (racemic) [(±)-Ibutilide (hemifumarate)],17.7,1.14,-7.19,6.3,-6.18
Cc1cc(C2CCCCC2)n(O)c(=O)c1 [Ciclopirox],3.8,-2.37,8.43,5.39,8.2
Oc1ncnc2[nH]ncc12 [Allopurinol],0.512,-2.34,-0.131,0.54,1.46
CS(=O)(=O)CCNCc1ccc(-c2ccc3ncnc(Nc4ccc(OCc5cccc(F)c5)c(Cl)c4)c3c2)o1 [Lapatinib],-0.459,0.335,-8.64,-0.929,1.37
CC1(C)S[C@@H]2[C@H](NC(=O)[C@H](N)c3ccc(O)cc3)C(=O)N2[C@H]1C(=O)O [Amoxicillin (hydrate)],2.37,8.42,13.1,5.1,8.79
N#Cc1ccc(Oc2ccc3c(c2)COB3O)cc1,-2.19,-0.784,-16.9,-15.1,-18.2
C[C@H](CCC(=O)O)[C@H]1CC[C@H]2[C@@H]3CC[C@@H]4C[C@H](O)CC[C@]4(C)[C@H]3C[C@H](O)[C@]12C [Deoxycholic Acid],13.1,-0.179,23.8,3.17,0.759
CN(C)CCc1c[nH]c2ccc(C[C@H]3COC(=O)N3)cc12 [Zolmitriptan],-7.59,9.39,-0.487,4.76,10.3
CCc1ccc(CCOc2ccc(CC3SC(=O)NC3=O)cc2)nc1 (stereo not given) [Pioglitazone (hydrochloride)],12.4,-4.66,-15.3,6.03,3.69
Nc1nc2c(c(=O)[nH]1)N(C=O)C(CNc1ccc(C(=O)NC(CCC(=O)O)C(=O)O)cc1)CN2 (racemic) [DL-Folinic Acid (calcium salt)],-0.743,2.87,8.84,0.082,5.53
N[C@@H]1CONC1=O [D-Cycloserine],6.37,-2.86,4.38,-2.22,10.3
Cc1ccc(/C(=C\CN2CCCC2)c2cccc(/C=C/C(=O)O)n2)cc1 [Acrivastine],1.28,-0.645,0.462,0.73,-3.37
CC(C)(C)NCC(O)c1ccc(O)c(CO)c1 (stereo not given) [Salbutamol],8.67,1.17,20.7,-4.78,5.67
CCCS(=O)(=O)Nc1ccc(F)c(C(=O)c2c[nH]c3ncc(-c4ccc(Cl)cc4)cc23)c1F,-2.43,-1.48,-5.03,2.88,-0.602
CC1CNc2c(cccc2S(=O)(=O)N[C@@H](CCCNC(=N)N)C(=O)N2CC[C@@H](C)C[C@@H]2C(=O)O)C1 (stereo not given in full) [Argatroban],3.15,2.67,19.4,-4.15,3.46
Cc1ccccc1N1C(=O)c2cc(S(N)(=O)=O)c(Cl)cc2NC1C (stereo not given) [Metolazone],5.2,4.85,-12.7,0.578,1.31
C=C[C@H]1CN2CC[C@H]1C[C@H]2[C@H](O)c1ccnc2ccc(OC)cc12 [Quinine],11.3,10.1,-2.96,0.181,-0.242
C[C@H]1[C@H](NC(=O)/C(=N\OC(C)(C)C(=O)O)c2csc(N)n2)C(=O)N1S(=O)(=O)O [Aztreonam],-7.88,8.41,8.84,5.95,-0.4
Clc1ccc(CCC(Cn2ccnc2)Sc2c(Cl)cccc2Cl)cc1 (stereo not given) [Butoconazole (nitrate)],9.05,-10.1,-20.7,-10.8,-16.7
C#C[C@]1(O)CC[C@H]2[C@@H]3CCC4=CC(=O)CC[C@@H]4[C@H]3C(=C)C[C@@]21CC [Etonogestrel],12.2,-2.36,0.0241,-5.37,10.4
CCc1cc2c(cc1N1CCC(N3CCOCC3)CC1)C(C)(C)c1[nH]c3cc(C#N)ccc3c1C2=O,-3.24,3.84,9.56,0.995,0.182
CCCN(CCc1cccs1)[C@H]1CCc2c(O)cccc2C1 [Rotigotine],20.1,-3.78,-23.8,-14.4,-15.9
